Z-score and composite z-score data for 12 compounds are collected here from PubChem BioAssay.

SMILES strings stand for the structures. Calls of active or inactive are those of the source.

Experiment [1] is described as follows: optical density shifts of acrAB sulA E. coli – strain DRC41, OD650, 48 h, E. coli filamentation inducer project, primary screen (AID 1152).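 Further: E. coli MC1000 strain DRC41 lacking acrAB efflux pump and sulA.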 Particulars: higher = more signal, called active from +8 up or from −8 down.
A short description of experiment [2]: probe aLefty1 binding on compound microarray – biochemical, small-molecule microarray, 635/667 nm fluorescence, primary screen (AID 1153).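 Further: score merges spot fluorescence with signal-to-noise ratio from the scanned slide images.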 Particulars: higher = more signal.
Experiment [3] in a line: plasmodial surface anion channel blockers, osmotic lysis – cell-based, P. falciparum Indochina, OD700, 1 h, primary screen (AID 1154). The conditions noted are these: P. falciparum Indochina infected RBC osmotic lysis, higher = more signal, called active from +8 up or from −8 down.
Experiment [4] can be described thus: plasmodial surface anion channel blockers, osmotic lysis – cell-based, P. falciparum Indochina, OD700, 2 h, primary screen (AID 1155).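 Further: lysis reports solute entry through the parasite surface anion channel PSAC.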 Particulars: P. falciparum Indochina infected erythrocytes, higher = more signal, called active from +8 up or from −8 down.
Experiment [5] can be described thus: changes in parasitized red cell lysis, either direction – P. falciparum Indochina, OD700, 3 h, PSAC antagonist project, primary screen (AID 1156). Particulars: P. falciparum-infected erythrocytes, osmotic lysis, higher = more signal, called active from +8 up or from −8 down.
Experiment [6] in a line: plasmodial surface anion channel blockers, osmotic lysis – cell-based, P. falciparum Indochina, OD700, 18 h, primary screen (AID 1157). The conditions noted are these: P. falciparum Indochina infected erythrocytes, osmotic lysis OD700, 18 h; higher = more signal, called active from +8 up or from −8 down.
A short description of experiment [7]: S6 kinase pathway phospho-S6 level changes – cell-based, A549, cytoblot, luminescence, serum-stimulated, primary screen (AID 1158).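 Further: serum-stimulated A549 lung adenocarcinoma cells; signal is phosphorylated S6 detected by cytoblot immunostaining with HRP secondary.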 Particulars: 5 h, higher = more signal.
Experiment [8] deals with NADPH oxidase 2 (Homo sapiens) (UniProt P04839). The experiment can be described thus: compounds shifting NOX2 Amplex Red fluorescence – cell-based, HEK293-NOX2, PMA-stimulated, NOX inhibitor project, primary screen (AID 1159). Further: test concentration not given here. Particulars: 45 min, higher = more signal, called active from +8 up or from −8 down.
Chain of NADPH oxidase 2 (Homo sapiens) (P04839 whole entry, looked up): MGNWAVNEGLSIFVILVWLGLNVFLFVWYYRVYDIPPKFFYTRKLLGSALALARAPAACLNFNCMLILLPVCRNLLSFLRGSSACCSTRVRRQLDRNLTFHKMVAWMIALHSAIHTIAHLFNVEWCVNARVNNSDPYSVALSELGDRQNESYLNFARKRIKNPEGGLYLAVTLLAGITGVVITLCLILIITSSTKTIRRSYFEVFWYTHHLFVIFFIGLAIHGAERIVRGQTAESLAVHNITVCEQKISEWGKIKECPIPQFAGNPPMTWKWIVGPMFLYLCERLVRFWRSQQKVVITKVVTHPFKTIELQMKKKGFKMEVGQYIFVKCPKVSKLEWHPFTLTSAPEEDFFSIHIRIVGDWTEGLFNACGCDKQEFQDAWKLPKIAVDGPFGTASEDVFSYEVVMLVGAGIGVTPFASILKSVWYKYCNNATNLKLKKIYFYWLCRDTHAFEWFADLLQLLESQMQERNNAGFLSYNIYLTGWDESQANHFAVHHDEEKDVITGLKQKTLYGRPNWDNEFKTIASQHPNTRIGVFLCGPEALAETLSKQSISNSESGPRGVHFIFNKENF
Experiment [9] deals with NADPH oxidase 4 (Homo sapiens) (UniProt Q9NPH5). The experiment can be described thus: compounds shifting NOX4 Amplex Red fluorescence – cell-based, HEK293-NOX4, tetracycline-induced, NOX inhibitor project, primary screen (AID 1160). The conditions noted are these: HEK293-NOX4, Amplex Red H2O2 fluorescence, 45 min; higher = more signal, called active from +8 up or from −8 down.
Chain of NADPH oxidase 4 (Homo sapiens) (Q9NPH5 whole entry, looked up): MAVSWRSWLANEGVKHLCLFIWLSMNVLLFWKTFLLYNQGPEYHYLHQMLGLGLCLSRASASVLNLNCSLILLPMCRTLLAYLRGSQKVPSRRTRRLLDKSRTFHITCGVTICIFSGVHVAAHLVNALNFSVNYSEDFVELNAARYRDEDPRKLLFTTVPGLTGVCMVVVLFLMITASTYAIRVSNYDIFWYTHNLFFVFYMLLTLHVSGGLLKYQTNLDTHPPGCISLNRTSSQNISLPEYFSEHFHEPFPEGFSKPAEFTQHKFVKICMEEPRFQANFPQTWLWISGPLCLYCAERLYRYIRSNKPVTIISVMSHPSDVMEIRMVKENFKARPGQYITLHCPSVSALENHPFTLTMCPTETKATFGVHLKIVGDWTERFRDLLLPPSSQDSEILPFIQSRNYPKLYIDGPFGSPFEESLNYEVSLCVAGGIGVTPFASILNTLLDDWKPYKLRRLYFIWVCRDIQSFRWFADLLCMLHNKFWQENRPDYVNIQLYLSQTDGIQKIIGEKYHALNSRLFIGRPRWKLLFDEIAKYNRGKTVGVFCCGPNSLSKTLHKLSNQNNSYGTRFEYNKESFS

Experiment [10] has as its target NADPH oxidase 5 (Homo sapiens) (UniProt Q96PH1). Nature of the experiment: compounds shifting NOX5 Amplex Red fluorescence – cell-based, HEK293-NOX5, NOX inhibitor project, primary screen (AID 1161). Particulars: HEK293-NOX5, ionomycin, 45 min, higher = more signal.

Chain of NADPH oxidase 5 (Homo sapiens) (Q96PH1 whole entry, looked up): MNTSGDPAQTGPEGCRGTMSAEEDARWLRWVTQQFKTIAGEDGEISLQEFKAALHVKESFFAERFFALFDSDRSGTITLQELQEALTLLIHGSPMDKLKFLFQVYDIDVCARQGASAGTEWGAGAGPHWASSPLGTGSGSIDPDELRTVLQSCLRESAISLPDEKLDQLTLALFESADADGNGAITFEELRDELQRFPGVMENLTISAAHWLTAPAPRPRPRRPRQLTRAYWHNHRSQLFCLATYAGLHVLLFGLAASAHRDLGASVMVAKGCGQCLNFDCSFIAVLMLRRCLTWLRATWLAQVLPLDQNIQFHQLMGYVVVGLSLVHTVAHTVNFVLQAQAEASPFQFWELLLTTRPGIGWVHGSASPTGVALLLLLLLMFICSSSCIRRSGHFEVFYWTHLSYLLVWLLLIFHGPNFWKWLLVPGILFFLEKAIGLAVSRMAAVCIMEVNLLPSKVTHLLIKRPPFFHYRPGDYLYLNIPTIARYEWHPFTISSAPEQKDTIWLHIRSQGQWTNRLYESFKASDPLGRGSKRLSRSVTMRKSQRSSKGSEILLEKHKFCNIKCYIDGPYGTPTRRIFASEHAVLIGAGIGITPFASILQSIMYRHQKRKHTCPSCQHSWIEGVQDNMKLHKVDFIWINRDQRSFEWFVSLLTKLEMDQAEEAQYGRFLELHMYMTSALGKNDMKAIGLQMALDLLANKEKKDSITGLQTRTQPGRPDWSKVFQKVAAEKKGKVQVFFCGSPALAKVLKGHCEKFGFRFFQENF

On to `CC(C)(C)OC(=O)CC[C@@]1(C(N)=O)N=C(c2ccc(OCCCO)cc2)O[C@@H]1c1ccccc1CN=[N+]=[N-]`, for which the z-score in experiment [1] is -0.216 (inactive); in experiment [3] it was 23.4 (active); in experiment [4], 5.68 (inactive); in experiment [5] it was -1.49 (inactive); in experiment [6], 0.739 (inactive); in [7], 0.0301. In addition, the figures for the z-score in experiment [8], in experiment [9] and in [10] were 1.11 (inactive), 1.09 (inactive) and 0.369, respectively. Further, the composite z-score in experiment [2] was 0.997.

Regarding `C=C(/C=C\CNS(=O)(=O)c1ccc(C)cc1)[C@H](O)[C@H]1CCCN1S(=O)(=O)c1ccccc1[N+](=O)[O-]`, the z-score in experiment [1] is -0.473 (inactive); in experiment [3], 12.1 (active); in experiment [4], 2.16 (inactive); in [5], 1.03 (inactive); in experiment [6] it was 0.77 (inactive); in [7], -0.208. Besides, the z-score was -0.264 (inactive) in experiment [8], -2.04 (inactive) in experiment [9] and -1.77 in experiment [10]. The compound further registered a composite z-score in [2] of -0.0366.

Consider `CC[C@@H](O[Si](C#C[Si](C(C)C)(C(C)C)C(C)C)(C(C)C)C(C)C)c1cn([C@H](C)c2ccccc2)nn1`, for which the z-score in [1] is 0.854 (inactive); in experiment [3] it was 0.4 (inactive); in experiment [4], 0.209 (inactive); in [5], -0.969 (inactive); in experiment [6], 0.582 (inactive); in experiment [7] it was -0.711. The z-score in experiment [8] is -0.0103 (inactive); in experiment [9] it was -0.507 (inactive); in experiment [10], 0.0572. Also, the composite z-score in experiment [2] was -0.0601.

Turning to `COCCOC(=O)N1C(=O)[C@@]2(c3cc(C#CC4=CCCCC4)ccc31)[C@H](c1ccc(O)cc1)N1[C@H](c3ccccc3)[C@H](c3ccccc3)OC(=O)[C@H]1[C@@H]2C(=O)N1CCc2cc(OC)c(OC)cc2C1`, the z-score in [1] is -0.164 (inactive); in experiment [3], 0.751 (inactive); in experiment [4], 0.394 (inactive); in experiment [5], -6.44 (inactive); in experiment [6], 0.0991 (inactive); in experiment [7] it was -0.294. In addition, the z-score was 1.48 (inactive) in experiment [8], 1.04 (inactive) in experiment [9] and 1.03 in experiment [10]. Moreover, the composite z-score in [2] worked out at 0.0355.

Turning to `CCOC(=O)C1=CCC(c2cccn2C(=O)OC(C)(C)C)N(S(=O)(=O)c2ccc(C)cc2)C1` (stereo not given), the z-score in experiment [1] was -0.258 (inactive); in experiment [3], 7.3 (inactive); in experiment [4], 1.26 (inactive); in experiment [5], 0.312 (inactive); in experiment [6], 0.486 (inactive); in experiment [7] it was -0.0414. Moreover, the z-score in [8] is -0.035 (inactive); in experiment [9] it was 0.754 (inactive); in [10], 0.499. Further, the composite z-score in experiment [2] stood at 0.245.

Regarding `COc1ccc([Si](C)(C)[C@H]2[C@H](CC(=O)N(CCO)Cc3ccccc3)O[C@@]3(C(=O)N(Cc4ccc(N5C(=O)c6cccc7cccc5c67)cc4)c4ccccc43)[C@@H]2C)cc1`, the z-score in experiment [1] was -0.263 (inactive); in experiment [3], 15.2 (active); in experiment [4] it was 3.52 (inactive); in [5] it was 1.24 (inactive); in experiment [6] it was 1.48 (inactive); in experiment [7], 0.294. Further, the z-score is 1.52 (inactive) in [8], 0.695 (inactive) in experiment [9] and 2.88 in experiment [10]. Also, the composite z-score in experiment [2] amounted to 0.542.

For `O=C1N(Cc2ccccc2)c2ccccc2C[C@@]12N=C(c1ccc(OCCCO)cc1)O[C@H]2c1ccccc1`, the z-score is -1.12 (inactive) in experiment [1]; 10.8 (active) in experiment [3]; 2.67 (inactive) in experiment [4]; 3.39 (inactive) in experiment [5]; 1.03 (inactive) in [6]; 0.075 in experiment [7]. The z-score is 1.92 (inactive) in [8], 0.112 (inactive) in experiment [9] and -1.67 in experiment [10]. Moreover, the composite z-score in [2] was found to be 0.383.

For `CN(C)CCCC[C@@H]1NC(=O)[C@H]2C[C@@H](C(=O)NCCCCCCNC(=O)CS)[C@@H](c3cccc(OCCO)c3)N2C1=O`, the z-score in [1] is -0.175 (inactive); in experiment [3], 2.29 (inactive); in [4] it was 0.677 (inactive); in experiment [5] it was 1.26 (inactive); in experiment [6] it was 0.228 (inactive); in experiment [7], -0.617. The results for the z-score in experiment [8], in experiment [9] and in experiment [10] were 1.07 (inactive), 0.981 (inactive) and 0.992, respectively. Moreover, the composite z-score in [2] was -0.139.

For the compound `CCOC(=O)C[C@H]1[C@H](OC(=O)c2cc3ccccc3oc2=O)[C@@H](NC(=O)Cc2ccc(OC)cc2)c2cc(OCCCO)ccc2N1C(=O)Cc1ccc(OC)cc1`, the z-score in experiment [1] is 0.983 (inactive); in experiment [3] it was 6.34 (inactive); in experiment [4], -1.26 (inactive); in [5], -0.456 (inactive); in [6], -2.42 (inactive); in experiment [7] it was 1.32. In addition, the z-score in [8] is 1.38 (inactive); in experiment [9], 1.52 (inactive); in experiment [10] it was 0.991. The compound further came in with a composite z-score in [2] of 1.28.

Turning to `C=C[C@H](OC)[C@@H](O)c1ccc(OC)c(O)c1`, the z-score in [1] was 0.169 (inactive); in [3] it was -0.258 (inactive); in [4] it was 0.352 (inactive); in [5], -0.658 (inactive); in [6], 0.207 (inactive); in experiment [7] it was -0.425. Besides, the z-score in experiment [8] is -2.15 (inactive); in experiment [9], -0.986 (inactive); in experiment [10] it was -0.556. Besides, in experiment [2], the composite z-score is -0.169.

In the case of `CC(C)Cc1ccc(CN2CC[C@@H](NC(=O)c3ccccc3)C2)cc1`, the z-score is -0.55 (inactive) in experiment [1]; 1.57 (inactive) in [3]; 1.11 (inactive) in [4]; 1.23 (inactive) in experiment [5]; 0.33 (inactive) in experiment [6]; 0.0681 in experiment [7]. In addition, the figures for the z-score in [8], in experiment [9] and in experiment [10] were -0.29 (inactive), -0.413 (inactive) and -2.41, respectively. The compound also returned a composite z-score in experiment [2] of -0.147.

As for `N#Cc1ccc(NN2C(C(O)c3ccc(B(O)O)cc3)C=CC3CN(c4ccccc4)C(=O)C32)cc1` (stereo not given), the z-score in [1] was 1.18 (inactive); in [3] it was 24.4 (active); in experiment [4], 10.6 (active); in experiment [5], 3.76 (inactive); in [6], 2.54 (inactive); in experiment [7], -0.882. Further, the z-score in [8] is -2.63 (inactive); in experiment [9], -6.25 (inactive); in experiment [10], -4.31. In addition, the composite z-score in experiment [2] amounted to 0.521.
